Screens deposited in PubChem by several laboratories.
Sampled rows, rich in hits. Any-hit rate of the full collection: about 6.6%.
Gli-Sufu antag: blocks Gli-Sufu signaling in a luciferase reporter. Sufu-KO-LIGHT fibroblasts, Gli luciferase reporter luminescence. inhibition, % at 5 µM. 340,000 compounds, 0.74% hits. AID 588413;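 active = inhibition above about 55%, limit read from the data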;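 note: 0% = DMSO-treated cells and 100% = wells with medium but no cells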
Beta cell apopt: blocks beta cell apoptosis | INS-1E cytokine-induced death, ATP luminescence, 48 h; percent of positive-control rescue, neutral wells zero | protection from apoptosis, % (test concentration not listed) | 300,000 compounds, 0.8% hits | AID 435005;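 active = Every replicate reaches about 75%, or at least half do and their mean reaches it too, limit read from the data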;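 note: 0% = cytokine-treated negative control wells and 100% = positive control rescue; higher means more ATP so stronger rescue from cytokine killing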
GRIN3A LBD mod: NR3A (human) ligand-binding domain modulation; NR3A LBD differential scanning fluorimetry, Tm shift; 0% = protein alone, 100% = glycine-bound protein; Tm shift relative to glycine control, % at 25 µM; 340,000 compounds, 2.5% hits; AID 1259313;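 active = melting temperature shift of at least 10% of the positive control shift, at one fixed dose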
Mdm2-MdmX inh: inhibitors of human Mdm2/MdmX interaction; O15151+Q00987; SaOS-2 split-luciferase Mdm2/MdmX complementation, luminescence; inhibition, % at 8 µM; 330,000 compounds, 3% hits; AID 485346;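 active = inhibition of at least 50% at 8 µM in the primary screen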
Target sequence (O15151 whole entry, looked up): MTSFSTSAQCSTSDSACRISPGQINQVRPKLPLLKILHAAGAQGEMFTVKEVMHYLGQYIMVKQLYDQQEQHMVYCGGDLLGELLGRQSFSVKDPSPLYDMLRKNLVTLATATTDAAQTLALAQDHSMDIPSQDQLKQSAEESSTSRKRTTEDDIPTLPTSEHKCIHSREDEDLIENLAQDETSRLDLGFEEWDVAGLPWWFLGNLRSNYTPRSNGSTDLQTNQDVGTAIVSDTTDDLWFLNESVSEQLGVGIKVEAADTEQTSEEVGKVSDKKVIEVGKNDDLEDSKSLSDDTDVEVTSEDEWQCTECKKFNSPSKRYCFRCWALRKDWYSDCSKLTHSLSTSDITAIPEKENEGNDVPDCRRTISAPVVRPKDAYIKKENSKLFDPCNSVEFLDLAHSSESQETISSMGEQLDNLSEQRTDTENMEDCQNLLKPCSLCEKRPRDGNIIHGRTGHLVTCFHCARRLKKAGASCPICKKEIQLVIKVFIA
Target sequence (Q00987 whole entry, looked up): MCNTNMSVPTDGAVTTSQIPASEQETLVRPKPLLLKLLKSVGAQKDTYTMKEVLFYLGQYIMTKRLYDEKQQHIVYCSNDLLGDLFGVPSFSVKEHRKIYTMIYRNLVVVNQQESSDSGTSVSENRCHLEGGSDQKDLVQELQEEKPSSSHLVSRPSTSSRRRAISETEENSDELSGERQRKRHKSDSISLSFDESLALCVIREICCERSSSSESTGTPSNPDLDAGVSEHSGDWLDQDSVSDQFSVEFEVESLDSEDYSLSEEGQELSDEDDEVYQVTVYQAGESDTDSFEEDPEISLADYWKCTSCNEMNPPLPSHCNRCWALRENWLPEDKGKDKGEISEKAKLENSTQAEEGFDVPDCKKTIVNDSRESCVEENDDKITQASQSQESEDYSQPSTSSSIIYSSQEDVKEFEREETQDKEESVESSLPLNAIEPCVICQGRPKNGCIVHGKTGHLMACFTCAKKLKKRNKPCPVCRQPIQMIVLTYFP
CSC inhib: cancer stem cell inhibition; cancer stem cell-like cells viability, luminescence; inhibition, % at 7.5 µM; 300,000 compounds, 1.1% hits; AID 2717; in the data active = inhibition above about 75%; tested in HMLE shEcad cells
MPTP block: inhibitors of mitochondrial permeability transition pore | isolated mouse mitochondria, Ca2+ swelling absorbance, 30 min | inhibition, % at 10 µM | 360,000 compounds, 1.4% hits | AID 602449;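 active = inhibition of 50% or more, scaled per plate between neutral and stimulator controls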;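 note: 0% = DMSO wells given calcium and 100% = 1 mM EGTA wells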
Mdm2-MdmX conf: confirmation of human Mdm2/MdmX interaction inhibitors. shares compounds with Mdm2-MdmX inh. Mdm2-MdmX binding, luminescent assay. inhibition, % at 8 µM. 10,000 compounds, 55% hits. AID 489028; in the data active = inhibition above about 40%
FLuc counter: counter-screen for Mdm2/MdmX inhibitors: full-length luciferase; shares compounds with Mdm2-MdmX inh; SaOS-2 full-length luciferase counterscreen, luminescence; inhibition, % at 8 µM; 6,200 compounds, 77% hits;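 active = mean inhibition at 8 µM reaching about 37%, which flags the compound as non-specific, limit read from the data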;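 note: p53-null SaOS-2 cells with luciferase driven by a doxycycline-inducible promoter; compound on cells about two nights before reading with doxycycline added after day one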
* hit, by the source's call.

How did COc1ccc(NC(=O)/C=C/c2ccc(OC(F)F)cc2)cn1 do in these assays?
Gli-Sufu antag: -0.3; Beta cell apopt: -7.5; GRIN3A LBD mod: 3.4; Mdm2-MdmX inh: 16.6; MPTP block: 2.0

Results for Cc1ccccc1OCc1nc2ccccc2c(=O)n1/N=C/c1cn[nH]c1-c1ccc(Br)cc1 ?
Gli-Sufu antag: 0.9; Beta cell apopt: 7.5; GRIN3A LBD mod: 25.7*; Mdm2-MdmX inh: 69.2*; CSC inhib: 27.7; MPTP block: 4.9; Mdm2-MdmX conf: 23.8

What do the screens show for `Oc1cccc2ccc(Nc3ccccn3)nc12`?
Gli-Sufu antag: 15.0; Beta cell apopt: 105.9*; GRIN3A LBD mod: -22.4; Mdm2-MdmX inh: 71.9*; CSC inhib: 103.6*; MPTP block: 3.9; Mdm2-MdmX conf: 100.2*; FLuc counter: 52.0*

What do the screens show for `CN(Cc1cnn(-c2ccccc2)c1)C(=O)c1cccc(S(=O)(=O)N(C)c2ccccc2)c1`?
MPTP block: 8.3

How did Nc1c(C(=O)NC2CCCC2)c2nc3ccccc3nc2n1/N=C/c1cccnc1 do in these assays?
Gli-Sufu antag: -5.7; Beta cell apopt: 0.9; GRIN3A LBD mod: -1.7; Mdm2-MdmX inh: 51.1*; CSC inhib: 45.0; MPTP block: 2.5; Mdm2-MdmX conf: 23.1

Results for COc1ccc(C(=O)Nc2ccncc2)cc1[N+](=O)[O-] ?
Gli-Sufu antag: -21.1; Beta cell apopt: 12.0; GRIN3A LBD mod: 1.8; Mdm2-MdmX inh: 0.9; CSC inhib: -16.5; MPTP block: 0.9

Results for COc1ccccc1NC(=O)c1nc(S(=O)(=O)Cc2ccccc2)ncc1Cl ?
Gli-Sufu antag: 4.6; Beta cell apopt: 76.7*; GRIN3A LBD mod: 5.9; Mdm2-MdmX inh: 97.1*; CSC inhib: -6.1; MPTP block: -1.7; Mdm2-MdmX conf: 70.0*; FLuc counter: 50.5*

What do the screens show for `C=CCn1cc(CN2CCC(C(=O)Nc3cccc(-c4cccc(F)c4)c3)CC2)c(C)n1`?
Gli-Sufu antag: 36.3; Beta cell apopt: 0.3; GRIN3A LBD mod: -0.8; Mdm2-MdmX inh: 50.8*; CSC inhib: -0.1; MPTP block: 2.0; Mdm2-MdmX conf: 30.6

Results for O=C(COC(=O)CCC(=O)N1CCOCC1)Nc1ccc(Br)cc1Br ?
Gli-Sufu antag: 5.2; Beta cell apopt: 0.5; GRIN3A LBD mod: -0.3; Mdm2-MdmX inh: -3.8; CSC inhib: 5.5; MPTP block: 0.1

Results for CCCN1C(=O)/C(=C/c2c(N3CCNC(=O)C3CC(=O)OCC)nc3c(C)cccn3c2=O)SC1=S (centres undefined) ?
Gli-Sufu antag: 0.9; Beta cell apopt: 6.4; GRIN3A LBD mod: -9.2; Mdm2-MdmX inh: 73.5*; CSC inhib: 50.0; MPTP block: 4.9; Mdm2-MdmX conf: 67.5*; FLuc counter: 74.3*

Results for CC(C)CN1C(=O)c2ccc(C(=O)Nc3ccccc3C(=O)O)cc2C1=O ?
Gli-Sufu antag: 29.3; Beta cell apopt: -4.1; GRIN3A LBD mod: -16.5; Mdm2-MdmX inh: 7.8; CSC inhib: -3.9; MPTP block: -0.6

How did Cc1cc(S(=O)(=O)N2CCN=C2c2ccccc2)ccc1F do in these assays?
Gli-Sufu antag: -0.5; Beta cell apopt: -2.9; GRIN3A LBD mod: -1.2; Mdm2-MdmX inh: 4.3; CSC inhib: -5.0; MPTP block: -0.9

How did O=C(N=Nc1c(O)[nH]c2ccccc12)c1cccs1 do in these assays?
Gli-Sufu antag: -107.0; Beta cell apopt: 10.3; GRIN3A LBD mod: 0.5; Mdm2-MdmX inh: -138.7; CSC inhib: 17.7; MPTP block: 2.3

Results for c1ccc(-c2ccc3[nH]ccc3c2)cc1 ?
Gli-Sufu antag: -34.4; Beta cell apopt: -5.0; GRIN3A LBD mod: -9.9; Mdm2-MdmX inh: -26.3; CSC inhib: -3.7; MPTP block: -1.9

Results for CCOC(=O)c1[nH]cnc1C(=O)N1CCN(C(=O)OC(C)(C)C)CC1 ?
Gli-Sufu antag: 2.9; Beta cell apopt: 2.3; GRIN3A LBD mod: -1.0; Mdm2-MdmX inh: 11.7; CSC inhib: -30.0; MPTP block: 0.7

How did O=C(COC(=O)CNS(=O)(=O)c1c(F)cccc1F)NC(=O)NC1CCCCC1 do in these assays?
Gli-Sufu antag: -4.4; Beta cell apopt: -3.3; GRIN3A LBD mod: 2.3; Mdm2-MdmX inh: 7.4; CSC inhib: -4.8; MPTP block: -0.1

Results for Cc1ccccc1CC(=O)Nc1ccc2c(c1)c(=O)n(C)n2-c1ccccc1F ?
MPTP block: 1.0

What do the screens show for `CN1CCN(C(=O)C[C@@H]2C=C[C@H](NS(=O)(=O)c3cccc(F)c3)[C@@H](CO)O2)CC1`?
MPTP block: 2.5

How did O=C(NCc1ccncc1)C12CC3CC(CC(Cl)(C3)C1)C2 do in these assays?
Gli-Sufu antag: -19.5; Beta cell apopt: 0.6; GRIN3A LBD mod: 0.2; Mdm2-MdmX inh: -2.4; CSC inhib: -10.2; MPTP block: -1.1

How did Nc1ccc(S(=O)(=O)Nc2nc(-c3ccccc3)cc(-c3ccccc3O)n2)cc1 do in these assays?
MPTP block: 1.0

How did COc1cc(C#Cc2c(-c3cncn3C)n(C)c3ccc(-c4cnc(OC)nc4)cc23)cc(OC)c1 do in these assays?
Gli-Sufu antag: 0.7; Beta cell apopt: 24.8; GRIN3A LBD mod: -8.6; Mdm2-MdmX inh: 66.4*; CSC inhib: inconclusive; MPTP block: 1.9; Mdm2-MdmX conf: 38.8; FLuc counter: 63.4*

How did CCCn1c(N)c(N(CCOC)C(=O)CSc2cc(C)c3cccc(C)c3n2)c(=O)[nH]c1=O do in these assays?
Gli-Sufu antag: -1.9; Beta cell apopt: -3.8; GRIN3A LBD mod: 1.2; Mdm2-MdmX inh: 8.7; MPTP block: 0.1

What do the screens show for `CC(=O)N1CCC(=NNC(=O)c2cc3ccccc3cc2O)CC1`?
Gli-Sufu antag: 3.1; Beta cell apopt: -1.5; GRIN3A LBD mod: -1.3; Mdm2-MdmX inh: 61.8*; CSC inhib: -16.3; MPTP block: -0.8; Mdm2-MdmX conf: 50.8*; FLuc counter: 58.3*

How did Fc1ccc2c(Cl)c(-c3nnc(-c4cccs4)o3)sc2c1 do in these assays?
Gli-Sufu antag: -73.2; Beta cell apopt: -5.6; GRIN3A LBD mod: 0.8; Mdm2-MdmX inh: 84.2*; CSC inhib: -10.9; MPTP block: 1.5; Mdm2-MdmX conf: -138.2

How did Nc1c(C(=O)Nc2ccccc2)c2nc3ccccc3nc2n1CCCN1CCOCC1 do in these assays?
Gli-Sufu antag: 3.0; Beta cell apopt: 2.3; GRIN3A LBD mod: 18.3*; Mdm2-MdmX inh: 67.0*; CSC inhib: 97.9*; MPTP block: -1.7; Mdm2-MdmX conf: 28.9

What do the screens show for `O=[N+]([O-])c1cc(S(=O)(=O)Nc2cccc(Cl)c2)ccc1N/N=C/c1ccc(N2CCOCC2)cc1`?
Gli-Sufu antag: -6.3; Beta cell apopt: 18.0; GRIN3A LBD mod: -0.8; Mdm2-MdmX inh: 84.1*; CSC inhib: 36.0; MPTP block: 8.3; Mdm2-MdmX conf: 2.5
